Measured values: PubChem BioAssay AID1159580 (chemical genetic matrix, 2015)
Where “and” joins values, the source holds several entries; their conditions need not be identical. Identical values can stand only once. The whole screen tested about 5,500 compounds, of which about 2,000 (36%) were called active. Not shown: some 18% with an inconclusive outcome. Rule as the data show it: active = normalized growth mostly below about 0.91 (no sharp cut-off); inconclusive = no clear call, values can overlap the other calls; inactive = mostly above about 0.92. Some of the results follow.

Assay: chemical genetic growth profiling, strain panel (AID 1159580);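 also: tested at 20 µM; growth read once vehicle control cultures reached saturation at 30 °C; 1 = growth at the plate median or of vehicle wells; lower values mean less growth of the strain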
Conditions: S. cerevisiae deletion strains, growth OD

Measured: normalized growth

C#CCN(C)Cc1ccccc1
inactive: locus YAL013W, strain DEP1, stronger effect = lower value 0.994 | locus YAL021C, strain ccr4, stronger effect = lower value 1.03 | locus YAL026C, strain drs2, stronger effect = lower value 1.02 | locus YAL030W, strain snc1, stronger effect = lower value 0.999 | locus YAL040C, strain CLN3, stronger effect = lower value 0.998 | locus YBL061C, strain skt5, stronger effect = lower value 0.984 | locus YBR009C, strain hhf1, stronger effect = lower value 0.982 | locus YBR021W, strain FUR4, stronger effect = lower value 1.02 | locus YBR023C, strain chs3, stronger effect = lower value 0.997 | locus YBR171W, strain sec66, stronger effect = lower value 1.04 | locus YBR229C, strain ROT2, stronger effect = lower value 1 | locus YBR231C, strain swc5, stronger effect = lower value 1.01 | locus YBR279W, strain paf1, stronger effect = lower value 0.977 | locus YCL011C, strain gbp2, stronger effect = lower value 1 | locus YCL016C, strain dcc1, stronger effect = lower value 0.962 | locus YCL029C, strain bik1, stronger effect = lower value 1.02 | locus YCL061C, strain MRC1 (second series), stronger effect = lower value 1 | locus YCL069W, strain vba3, stronger effect = lower value 1.02 | locus YCR088W, strain abp1, stronger effect = lower value 1.04 | locus YDL005C, strain med2, stronger effect = lower value 1.02 | locus YDL035C, strain GPR1, stronger effect = lower value 0.997 | locus YDL040C, strain nat1, stronger effect = lower value 1.02 | locus YDL074C, strain BRE1, stronger effect = lower value 0.991 | locus YDL101C, strain DUN1, stronger effect = lower value 1.01 | locus YDL134C, strain PPH21, stronger effect = lower value 1 | locus YDL185W, strain tfp1, stronger effect = lower value 1.01 | locus YDL192W, strain arf1, stronger effect = lower value 1.02 | locus YDR001C, strain nth1, stronger effect = lower value 1.01 | locus YDR069C, strain doa4, stronger effect = lower value 0.955 | locus YDR101C, strain arx1, stronger effect = lower value 1.02 | locus YDR137W, strain rgp1, stronger effect = lower value 0.98 | locus YDR159W, strain sac3, stronger effect = lower value 0.933 | locus YDR162C, strain NBP2, stronger effect = lower value 1 | locus YDR195W, strain ref2 0.988 | locus YDR297W, strain sur2, stronger effect = lower value 0.998 | locus YDR318W, strain mcm21, stronger effect = lower value 1.03 | locus YDR334W, strain swr1, stronger effect = lower value 1.02 | locus YDR335W, strain msn5, stronger effect = lower value 0.996 | locus YDR363W, strain ESC2, stronger effect = lower value 0.949 | locus YDR388W, stronger effect = lower value 1.02 | locus YDR392W, strain spt3, stronger effect = lower value 0.958 | locus YDR502C, strain sam2, stronger effect = lower value 1.01 | locus YEL003W, strain gim4, stronger effect = lower value 1.04 | locus YEL037C, strain rad23, stronger effect = lower value 1.03 | locus YEL061C, strain CIN8 (second series), stronger effect = lower value 1.02 | locus YEL061C, strain CIN8, stronger effect = lower value 0.99 | locus YER002W, strain NOP16, stronger effect = lower value 1.02 | locus YER015W, strain faa2, stronger effect = lower value 1 | locus YER016W, strain bim1, stronger effect = lower value 0.979 | locus YER110C, stronger effect = lower value 1.01 | locus YER111C, strain swi4, stronger effect = lower value 1.01 | locus YER155C, strain BEM2 (second series), stronger effect = lower value 1.01 | locus YER155C, strain BEM2, stronger effect = lower value 1 | locus YER167W, strain BCK2, stronger effect = lower value 1 | locus YFR010W, strain ubp6, stronger effect = lower value 1.04 | locus YGL078C, strain dbp3, stronger effect = lower value 1.01 | locus YGL086W, strain mad1, stronger effect = lower value 0.998 | locus YGL167C, strain pmr1, stronger effect = lower value 0.987 | locus YGL173C, strain kem1, stronger effect = lower value 1.05 | locus YGL227W, strain vid30, stronger effect = lower value 1.01 | locus YGL240W, strain doc1, stronger effect = lower value 0.977 | locus YGL248W, strain PDE1, stronger effect = lower value 1 | locus YGL253W, strain hxk2, stronger effect = lower value 1.02 | locus YGR078C, strain PAC10, stronger effect = lower value 0.995 | locus YGR135W, strain pre9, stronger effect = lower value 1.02 | locus YGR252W, strain gcn5, stronger effect = lower value 0.965 | locus YHR013C, strain ard1, stronger effect = lower value 1 | locus YHR027C, strain rpn1, stronger effect = lower value 1.02 | locus YHR030C, strain SLT2, stronger effect = lower value 0.992 and 0.966 | locus YHR079C, strain IRE1 (second series), stronger effect = lower value 1.03 | locus YHR079C, strain IRE1, stronger effect = lower value 0.927 | locus YHR094C, strain hxt1, stronger effect = lower value 1.02 | locus YHR129C, strain ARP1, stronger effect = lower value 0.996 | locus YHR142W, strain chs7, stronger effect = lower value 1.06 | locus YHR200W, strain rpn10, stronger effect = lower value 1.01 | locus YIL066C, strain RNR3, stronger effect = lower value 0.992 | locus YIL073C, strain SPO22, stronger effect = lower value 1.06 | locus YIL125W, strain kgd1, stronger effect = lower value 1.01 | locus YIR030C, strain dcg1, stronger effect = lower value 1.01 | locus YJL092W, strain hpr5, stronger effect = lower value 1.02 | locus YJL095W, strain BCK1 (second series), stronger effect = lower value 1.01 | locus YJL095W, strain BCK1, stronger effect = lower value 0.99 and 0.98 | locus YJL115W, strain asf1, stronger effect = lower value 1.01 | locus YJL129C, strain trk1, stronger effect = lower value 1.03 | locus YJL134W, strain LCB3, stronger effect = lower value 1 | locus YJL154C, strain vps35, stronger effect = lower value 1.01 | locus YJL164C, strain tpk1, stronger effect = lower value 1.01 | locus YJL166W, strain qcr8, stronger effect = lower value 1.03 | locus YJL168C, strain set2, stronger effect = lower value 1.01 | locus YJL187C, strain SWE1 (second series), stronger effect = lower value 1 | locus YJL187C, strain SWE1, stronger effect = lower value 1.01 | locus YJR043C, strain POL32, stronger effect = lower value 0.997 | locus YJR066W, strain TOR1, stronger effect = lower value 0.936
